In the supplement of paper PMC10849652:
The full data set covers some 7,900 targets. This sample favours those with a hit. About 0.6% of all pairs of compound and target were hits.

These targets were tested with Cc1sc2c(c1C)C(c1ccc(Cl)cc1)=N[C@@H](CC(=O)OC(C)(C)C)c1nnc(C)n1-2 (assay: log2 fold change, soluble protein after heating vs DMSO (PISA); higher = thermal stabilisation; K562 cells, 10 uM, 30 min; active = over 0.2 and 3.5 SD of the protein, either way, in both replicates (recomputed)).
How it was run: (§1)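 Soluble protein was defined as the supernatant after 21,000xg for 90 min. It came from K562 cells at 2×10^6 cells/mL given 10 μM compound for 30 min, heated in aliquots for 3 min across 48°C-58°C, pooled, and extracted in PBS with 0.5% NP-40 at 4°C, and was quantified by TMTpro 16plex LC-MS/MS with equalised channel sums. Thermal stability against control samples, from duplicates, is reported as log2 fold change.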

UniProt Q99757, sequence (Q99757 whole entry, looked up): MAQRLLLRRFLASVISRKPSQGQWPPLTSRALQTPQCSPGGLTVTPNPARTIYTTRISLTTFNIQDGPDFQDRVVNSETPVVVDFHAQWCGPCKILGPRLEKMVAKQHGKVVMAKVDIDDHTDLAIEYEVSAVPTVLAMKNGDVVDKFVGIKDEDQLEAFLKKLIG
UniProt Q70CQ2, sequence (Q70CQ2 whole entry, looked up): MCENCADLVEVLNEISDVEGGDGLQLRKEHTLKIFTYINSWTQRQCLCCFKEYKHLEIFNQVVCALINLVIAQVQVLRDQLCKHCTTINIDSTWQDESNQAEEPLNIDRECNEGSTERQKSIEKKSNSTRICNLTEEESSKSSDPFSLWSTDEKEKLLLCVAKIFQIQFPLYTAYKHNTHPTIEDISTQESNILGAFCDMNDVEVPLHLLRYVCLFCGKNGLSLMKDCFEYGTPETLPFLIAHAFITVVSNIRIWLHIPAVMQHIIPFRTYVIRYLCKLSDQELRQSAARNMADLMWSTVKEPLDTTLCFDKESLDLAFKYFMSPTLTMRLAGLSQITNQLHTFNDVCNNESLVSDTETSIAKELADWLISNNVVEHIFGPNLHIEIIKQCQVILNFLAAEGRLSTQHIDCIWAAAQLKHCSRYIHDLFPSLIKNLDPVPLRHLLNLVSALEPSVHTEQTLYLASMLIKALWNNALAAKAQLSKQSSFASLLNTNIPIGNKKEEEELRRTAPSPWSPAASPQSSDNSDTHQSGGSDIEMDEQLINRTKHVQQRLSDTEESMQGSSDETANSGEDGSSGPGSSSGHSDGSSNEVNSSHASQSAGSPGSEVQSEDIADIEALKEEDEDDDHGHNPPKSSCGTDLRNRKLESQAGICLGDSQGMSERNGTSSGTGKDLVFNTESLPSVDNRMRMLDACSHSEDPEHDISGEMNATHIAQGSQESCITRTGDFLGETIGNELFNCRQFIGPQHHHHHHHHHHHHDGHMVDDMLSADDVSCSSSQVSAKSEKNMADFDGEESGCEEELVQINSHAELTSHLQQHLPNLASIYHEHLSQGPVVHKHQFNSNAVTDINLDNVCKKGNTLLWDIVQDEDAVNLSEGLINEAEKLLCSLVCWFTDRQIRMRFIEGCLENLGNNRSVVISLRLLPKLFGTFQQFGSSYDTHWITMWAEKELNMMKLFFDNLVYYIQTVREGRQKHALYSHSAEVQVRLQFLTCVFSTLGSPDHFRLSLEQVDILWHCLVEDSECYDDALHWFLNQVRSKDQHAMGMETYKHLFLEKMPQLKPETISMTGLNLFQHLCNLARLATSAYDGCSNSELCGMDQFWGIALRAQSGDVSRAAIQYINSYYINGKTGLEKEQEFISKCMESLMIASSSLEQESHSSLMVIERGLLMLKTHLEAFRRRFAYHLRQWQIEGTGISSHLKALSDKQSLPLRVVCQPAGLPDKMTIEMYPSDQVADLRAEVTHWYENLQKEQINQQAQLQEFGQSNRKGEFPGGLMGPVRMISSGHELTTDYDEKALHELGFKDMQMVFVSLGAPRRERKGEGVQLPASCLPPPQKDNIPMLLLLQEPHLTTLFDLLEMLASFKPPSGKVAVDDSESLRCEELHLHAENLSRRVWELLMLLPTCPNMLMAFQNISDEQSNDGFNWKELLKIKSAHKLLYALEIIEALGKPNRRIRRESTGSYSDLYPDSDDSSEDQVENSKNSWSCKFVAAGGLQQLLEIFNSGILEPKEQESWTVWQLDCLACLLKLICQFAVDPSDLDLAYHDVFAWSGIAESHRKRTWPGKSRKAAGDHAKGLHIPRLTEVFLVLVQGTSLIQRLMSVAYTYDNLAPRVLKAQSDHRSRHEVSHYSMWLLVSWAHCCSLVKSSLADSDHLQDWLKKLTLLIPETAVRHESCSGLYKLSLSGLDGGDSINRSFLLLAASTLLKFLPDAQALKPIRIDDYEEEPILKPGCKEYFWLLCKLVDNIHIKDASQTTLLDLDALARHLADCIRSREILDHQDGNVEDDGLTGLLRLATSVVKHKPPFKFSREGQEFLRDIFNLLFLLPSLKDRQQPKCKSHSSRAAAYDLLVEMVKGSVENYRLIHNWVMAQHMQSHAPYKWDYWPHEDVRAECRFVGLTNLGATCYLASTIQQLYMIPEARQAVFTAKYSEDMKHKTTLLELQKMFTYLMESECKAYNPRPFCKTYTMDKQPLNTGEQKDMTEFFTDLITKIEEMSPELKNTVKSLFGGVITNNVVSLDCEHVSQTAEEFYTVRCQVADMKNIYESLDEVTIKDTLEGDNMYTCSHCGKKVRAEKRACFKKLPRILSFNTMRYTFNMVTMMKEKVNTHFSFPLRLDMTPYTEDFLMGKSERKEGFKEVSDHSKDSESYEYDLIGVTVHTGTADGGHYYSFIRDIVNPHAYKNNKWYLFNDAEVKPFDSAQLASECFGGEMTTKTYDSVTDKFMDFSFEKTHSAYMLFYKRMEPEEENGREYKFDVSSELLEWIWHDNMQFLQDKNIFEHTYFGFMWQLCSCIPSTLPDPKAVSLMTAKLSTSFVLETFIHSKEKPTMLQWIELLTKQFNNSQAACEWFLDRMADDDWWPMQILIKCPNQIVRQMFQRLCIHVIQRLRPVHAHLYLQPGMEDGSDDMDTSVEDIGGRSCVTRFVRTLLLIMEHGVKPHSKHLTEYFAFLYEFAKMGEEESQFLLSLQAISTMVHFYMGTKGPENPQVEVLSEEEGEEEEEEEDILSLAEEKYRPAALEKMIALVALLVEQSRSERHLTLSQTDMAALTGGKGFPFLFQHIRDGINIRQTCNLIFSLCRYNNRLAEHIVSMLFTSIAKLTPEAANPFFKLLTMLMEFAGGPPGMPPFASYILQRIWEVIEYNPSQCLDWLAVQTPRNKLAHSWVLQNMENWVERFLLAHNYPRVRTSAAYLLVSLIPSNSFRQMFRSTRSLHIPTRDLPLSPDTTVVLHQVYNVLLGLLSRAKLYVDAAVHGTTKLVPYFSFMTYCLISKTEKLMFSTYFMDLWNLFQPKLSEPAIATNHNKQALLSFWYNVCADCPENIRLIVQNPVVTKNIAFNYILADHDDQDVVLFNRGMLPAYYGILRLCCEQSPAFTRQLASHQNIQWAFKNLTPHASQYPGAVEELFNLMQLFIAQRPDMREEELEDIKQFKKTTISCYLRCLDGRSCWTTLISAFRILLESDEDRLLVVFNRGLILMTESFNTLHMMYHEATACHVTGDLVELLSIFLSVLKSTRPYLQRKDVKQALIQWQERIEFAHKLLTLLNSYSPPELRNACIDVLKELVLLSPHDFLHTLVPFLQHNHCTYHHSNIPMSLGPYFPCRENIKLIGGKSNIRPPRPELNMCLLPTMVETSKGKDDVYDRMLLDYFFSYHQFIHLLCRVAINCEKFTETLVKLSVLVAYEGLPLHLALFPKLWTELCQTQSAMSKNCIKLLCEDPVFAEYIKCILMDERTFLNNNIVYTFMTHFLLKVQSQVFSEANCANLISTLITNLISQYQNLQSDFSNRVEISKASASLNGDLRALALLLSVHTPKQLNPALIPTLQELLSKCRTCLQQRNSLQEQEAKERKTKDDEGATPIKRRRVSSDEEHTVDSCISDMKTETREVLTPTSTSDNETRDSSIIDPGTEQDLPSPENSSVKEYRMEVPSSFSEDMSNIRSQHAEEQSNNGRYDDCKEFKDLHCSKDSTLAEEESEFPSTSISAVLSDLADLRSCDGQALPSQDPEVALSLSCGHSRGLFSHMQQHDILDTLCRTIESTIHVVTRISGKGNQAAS
UniProt P61960, sequence (P61960 whole entry, looked up): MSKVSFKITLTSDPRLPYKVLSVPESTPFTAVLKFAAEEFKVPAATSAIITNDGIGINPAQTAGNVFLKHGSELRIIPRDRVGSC
UniProt Q9P0T7, sequence (Q9P0T7 whole entry, looked up): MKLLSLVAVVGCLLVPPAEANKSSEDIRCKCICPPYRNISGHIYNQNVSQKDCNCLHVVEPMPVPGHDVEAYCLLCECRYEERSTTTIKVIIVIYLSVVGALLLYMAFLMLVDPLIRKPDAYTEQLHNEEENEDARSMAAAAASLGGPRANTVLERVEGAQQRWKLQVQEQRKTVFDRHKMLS
UniProt Q9UDW1, sequence (Q9UDW1 whole entry, looked up): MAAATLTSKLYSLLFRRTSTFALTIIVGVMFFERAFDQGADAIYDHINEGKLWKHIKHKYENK
UniProt Q8NEZ2, sequence (Q8NEZ2 whole entry, looked up): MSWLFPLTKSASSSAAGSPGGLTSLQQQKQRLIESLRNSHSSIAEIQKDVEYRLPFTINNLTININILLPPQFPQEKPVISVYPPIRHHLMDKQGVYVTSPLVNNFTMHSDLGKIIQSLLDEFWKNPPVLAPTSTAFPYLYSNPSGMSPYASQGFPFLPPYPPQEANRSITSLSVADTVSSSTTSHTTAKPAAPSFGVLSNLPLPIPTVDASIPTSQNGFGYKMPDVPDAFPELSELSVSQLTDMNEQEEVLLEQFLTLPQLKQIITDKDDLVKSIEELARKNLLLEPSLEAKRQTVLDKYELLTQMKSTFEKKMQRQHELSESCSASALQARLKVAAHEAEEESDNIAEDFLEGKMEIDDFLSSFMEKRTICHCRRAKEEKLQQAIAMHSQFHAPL
UniProt Q16763, sequence (Q16763 whole entry, looked up): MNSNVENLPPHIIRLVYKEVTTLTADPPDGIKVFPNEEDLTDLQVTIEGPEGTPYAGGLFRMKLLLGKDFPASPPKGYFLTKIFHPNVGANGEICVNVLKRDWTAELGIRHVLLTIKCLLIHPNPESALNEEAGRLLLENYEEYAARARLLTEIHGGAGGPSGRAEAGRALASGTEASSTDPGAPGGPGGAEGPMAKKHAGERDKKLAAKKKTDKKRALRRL
UniProt Q8WVY7, sequence (Q8WVY7 whole entry, looked up): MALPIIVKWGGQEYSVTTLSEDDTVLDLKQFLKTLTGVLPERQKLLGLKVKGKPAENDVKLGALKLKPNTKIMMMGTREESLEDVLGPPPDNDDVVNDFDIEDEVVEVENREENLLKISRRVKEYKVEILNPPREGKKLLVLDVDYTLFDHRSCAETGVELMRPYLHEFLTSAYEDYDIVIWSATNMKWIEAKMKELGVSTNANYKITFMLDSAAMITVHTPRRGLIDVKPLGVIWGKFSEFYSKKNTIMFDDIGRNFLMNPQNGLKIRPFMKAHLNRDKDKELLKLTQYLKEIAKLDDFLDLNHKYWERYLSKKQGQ

| Target | log2 fold change |
| --- | --- |
| UBE2S (UniProt Q16763) | 0 (inactive) |
| TMEM9 (UniProt Q9P0T7) | -0.027 (inactive) |
| TXN2 (UniProt Q99757) | -0.079 (inactive) |
| VPS13B (UniProt Q7Z7G8) | -0.057 (inactive) |
| USP34 (UniProt Q70CQ2) | -0.003 (inactive) |
| UHRF1BP1L (UniProt A0JNW5) | -0.027 (inactive) |
| VPS37A (UniProt Q8NEZ2) | 0.007 (inactive) |
| VWA8 (UniProt A3KMH1) | -0.044 (inactive) |
| UQCR10 (UniProt Q9UDW1) | -0.131 (inactive) |

These targets were tested with c1ccc([C@@H]2C[C@H]2NC2CCNCC2)cc1 in the same assay as above.
How it was run: as §1

| Target | log2 fold change |
| --- | --- |
| VTA1 (UniProt Q9NP79) | -0.025 (inactive) |
| UNC119B (UniProt A6NIH7) | -0.009 (inactive) |
| TSPAN13 (UniProt O95857) | 0.018 (inactive) |
| USP25 isoform 3 (UniProt Q9UHP3) | -0.007 (inactive) |
| UHRF1BP1 (UniProt Q6BDS2) | -0.007 (inactive) |
| VPS72 isoform 2 (UniProt Q15906) | -0.013 (inactive) |
| TTC38 (UniProt Q5R3I4) | -0.016 (inactive) |
| UBA52 (UniProt P62987) | 0.193 (inactive) |
| UBE4B isoform 4 (UniProt O95155) | -0.003 (inactive) |
| UBAP1 isoform 4 (UniProt Q9NZ09) | -0.072 (inactive) |
| UCHL5 isoform 3 (UniProt Q9Y5K5) | 0.167 (inactive) |
| UBE4A isoform 2 (UniProt Q14139) | 0.081 (inactive) |
| UFM1 (UniProt P61960) | 0.083 (inactive) |
| TOMM5 isoform 2 (UniProt Q8N4H5) | 0.005 (inactive) |
| VRK2 (UniProt Q86Y07) | -0.083 (inactive) |
| USP9X (UniProt Q93008) | -0.007 (inactive) |

| Target | log2 fold change |
| --- | --- |
| UFM1 isoform 2 (UniProt P61960) | -0.048 (inactive) |
| WBP4 (UniProt O75554) | 0.051 (inactive) |
| TNPO3 (UniProt Q9Y5L0) | -0.007 (inactive) |
| UBLCP1 (UniProt Q8WVY7) | 0.011 (inactive) |
| TMEM161A (UniProt Q9NX61) | 0.003 (inactive) |
| WDR18 (UniProt Q9BV38) | 0.019 (inactive) |
| UBE2S (UniProt Q16763) | 0.013 (inactive) |
| TMEM9 (UniProt Q9P0T7) | -0.079 (inactive) |
| TXN2 (UniProt Q99757) | -0.067 (inactive) |
| VPS13B (UniProt Q7Z7G8) | 0.031 (inactive) |
| USP34 (UniProt Q70CQ2) | 0.034 (inactive) |
| UHRF1BP1L (UniProt A0JNW5) | -0.018 (inactive) |
| VPS37A (UniProt Q8NEZ2) | 0.036 (inactive) |
| VWA8 (UniProt A3KMH1) | -0.052 (inactive) |
| UQCR10 (UniProt Q9UDW1) | -0.009 (inactive) |
